# Shiga inhibitor – inhibitors of Shiga toxin in Vero cells | Vero cells, Shiga toxin protein synthesis inhibition reporter | actives 9.2% (n = 290,000) | inhibition, % at 38.7 µM; in the data active = inhibition mostly above about 28%, no sharp cut-off; inactive = mostly below about 43%; note: 0% is about no effect
# Cycloheximide cs – counter-screen hit for Shiga toxin inhibitors, cycloheximide; cell reporter, cycloheximide protein synthesis inhibition counterscreen; max response, %; actives 12% (n = 300,000); in the data active = max response mostly above about 13%, no sharp cut-off; inactive = mostly below about 14%; note: read at 38.3 µM for the half of the compounds with a filed dose; 0% is about no effect
# Pf growth 96h – P. falciparum growth inhibition at 96 hours | actives 6.9% (n = 320,000) | AID 504834 | P. falciparum luciferase reporter growth, 96 h | Potency, µM (series often up to 28.7 µM), without a hit: at the highest dose activity change, negative = inhibition, most hits filed as inhibitors; note: potency is the fitted concentration of half-maximal effect; % is set by controls: 0 for no effect and ±100 for the full control effect
#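 Erythrocytes infected with luciferase-expressing P. falciparum were dispensed at 2% hematocrit and 0.05% parasitemia (final), then incubated with compounds 96 hours at 37 C in 5% CO2. Luminescence after detection reagent addition reported growth.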
# HCMV antiviral – human cytomegalovirus inhibition; HFF cells, HCMV-luciferase reporter, 72 h; stronger effect = lower value; AID 1259415; actives 4.5% (n = 410,000); activity change, negative = inhibition, % at 57.5 µM; in the data active = activity change below about -60%; inconclusive = no clear call, values can overlap the other calls; inactive = above about -39%; note: % is set by controls: 0 for no effect and ±100 for the full control effect
#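 Cell-based, HFFs, 1000 cells/well, 16 h 37C; cpds in DMSO + HCMV-luc, MOI 1 PFU/cell; 72 h 37C; OneGlo luminescence after 5 min RT; norm. to buffer vs Salinomycin 10uM.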
# Pf growth 48h – inhibits P. falciparum growth in the first generation, 48 h. P. falciparum luciferase growth in erythrocytes, 48 h. actives 5.9% (n = 310,000). AID 504832. Potency, µM (top dose mostly 28.7 µM), for inactives: at the top dose activity change, negative = inhibition, usual class: inhibitors; note: potency is the fitted concentration of half-maximal effect; % is set by controls: 0 for no effect and ±100 for the full control effect
#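 Compounds are pin-transferred into medium, infected erythrocytes (2% hematocrit, 0.1% parasitemia final) are added, and plates sit one parasite generation at 37 C in 5% CO2. Detection reagent is then added and luminescence measured.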
# HCV inh – blocks hepatitis C virus; Huh7.5.1 HCVcc-Cre infection, luciferase reporter, 44 h; Potency, µM (doses to about 41.8 µM), inactives show top-dose activity change, negative = inhibition, usual class: inhibitors; actives 3.4% (n = 340,000); note: potency is the fitted concentration of half-maximal effect; % is set by controls: 0 for no effect and ±100 for the full control effect
#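 Infectious HCV cell culture screen: compound-treated cells (1,000/well, pre-plated 4 h) are infected with HCVcc-Cre at roughly 0.5 moi and grown 44 h. Infection is quantified by luciferase signal after 15 min substrate incubation at room temperature.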
# * hit, by the source's call; u = inconclusive; x = no result shown; [ ] = dose if it differs, or a comment. In the library only some 21% were active in any assay of this set; here they are far more common. Unless noted, calls come from the whole dose curve; as a rule, active = well fitted inhibition curve with a large enough effect; inconclusive = small, poorly fitted or top-dose-only effect, or another doubt; inactive = no such curve, though single readings can be large or run the other way.
SMILES,Shiga inhibitor,Cycloheximide cs,Pf growth 96h,HCMV antiviral,Pf growth 48h,HCV inh
O=C(Nc1ccccc1C(=O)N1CCCCC1)c1nsc2ccccc12,x,x,x,0,x,x
NCCn1cc(-c2cc(Cl)c(N)c(Cl)c2)ncc1=O,x,x,x,12,x,x
Cc1cc(C(=O)CSc2nc3ccccc3[nH]2)c(C)n1CC1CCCO1 (centres undefined),90,21,-23%,-99*,290%,1.4µM*
O=[N+]([O-])c1ccc(S(=O)(=O)Nc2nc(-c3ccccc3)cs2)cc1,-6,-1,6.6µM*,2,25%,13%
COc1ccccc1NC(=O)C1CCN(c2cnccn2)CC1,x,x,x,-12,x,x
CCOC(=O)c1sc(NC(C)=O)nc1C,-14,-1,x,21,-6%,-25%
CCOC(=O)C1=C(COC(=O)CCOc2ccccc2)NC(=O)NC1C (centres undefined),x,x,u,-31,-20%,13%
CC(C)CCN1C(=O)c2ccc(C(=O)Nc3ccc(Br)cc3C(=O)O)cc2C1=O,-5,-1,-27%,-2,29%,13%
COc1ccc(NC(=O)CSc2c(C)nn(-c3nnc(C)c(=O)[nH]3)c2C)cc1,-10,-2,12µM*,33,-13%,14%
CCCCn1nc2cc(C(=O)NCC34CC5CC(CC(C5)C3)C4)ccc2c1OC,-24,16,15µM*,-8,u,-30%
CCCCn1c(NC(=O)c2ccco2)c(C(=O)OCC)c2nc3ccccc3nc21,-4,-1,u,-69*,u,-15%
CCOc1ccc(CCN2CN(C3CCCCC3)CNC2=S)cc1OCC,-6,1,-29%,76,u,4%
CCOC(=O)CCc1c(C)c2ccc(OCc3ccc([N+](=O)[O-])cc3)cc2oc1=O,-10,-4,0%,-4,37%,-9%
COc1ccc(-c2nn(-c3ccccc3)cc2CO)cc1OC,-11,2,-12%,9,13µM*,u
CC(C)c1ccc(S(=O)(=O)c2cnc(SCC(=O)Nc3ccc4c(c3)OCCO4)[nH]c2=O)cc1,x,x,x,8,x,x
Cc1cc(Cl)c(S(=O)(=O)NCC2CCCO2)cc1OCC(=O)NC1CCCCC1 (centres undefined),9,-4,5.9µM*,-93*,x,12%
CN(C)C(=O)CCc1ccc2c3c([nH]c2c1)[C@]1(CCC2CCCC2)[C@@H](C(=O)N2CCOCC2)C[C@H](CC(=O)NCC24CC5CC(CC(C5)C2)C4)C(=O)N1CC3,x,x,x,-14,x,-2%
NC(=O)c1cccc(-c2noc(-c3ccccc3F)n2)c1,x,x,u,20,u,x
Cc1cccc(NC(=O)c2nc[nH]c2C(=O)Nc2ccccc2F)c1,x,x,x,-30,x,x
N#CC1=C(N)C(C#N)(C#N)[C@H](c2c(F)cccc2F)[C@H]2CC3(CC=C12)OCCO3,-3,-2,79%,-107*,5.2µM*,-7%
O=C(CN1C(=O)NC2(CCCC2)C1=O)OCCOc1cccc(Br)c1,x,x,0%,7,18%,11%
O=C(Cc1ccc(F)cc1)N1CCC(c2nc3c(nnn3Cc3ccc(Cl)cc3)c(=O)[nH]2)CC1,x,x,x,11,x,x
C#CCSc1nnc(-c2ccccc2)c(=O)[nH]1,32,2,u,48,7%,u
Cc1cc(=S)nc(-c2ccccn2)[nH]1,17,-1,3.7µM*,31,10µM*,1%
O=C(c1cccc(F)c1)N1CCN(C(=O)C(c2ccccc2)c2ccccc2)CC1,-12,-3,-2%,-5,-14%,15%
SMILES,Shiga inhibitor,Cycloheximide cs,Pf growth 96h,HCMV antiviral,Pf growth 48h,HCV inh
CCc1nnc(NC(=O)CCN2C(=O)c3ccccc3S2(=O)=O)s1,-21,-1,u,-1,1%,8%
NC1=C(Br)C(=O)c2ncccc2C1=O,x,x,x,-102*,x,u
COC(=O)c1ccc(NN=Nc2ccc(C)cc2)cc1,47*,59*,3%,91,-31%,-1%
Fc1ccc(Nc2nc3ccccc3s2)cc1,120*,40*,71%,9,147%,-25%
O=C(NCCc1c[nH]c2ccccc12)C(=O)NCC1OCCCN1S(=O)(=O)c1ccc(F)cc1 (centres undefined),-5,-6,u,u,u,u
COc1ccc2oc(C(=O)Nc3ccc(N4CCOCC4)cc3)c(C)c2c1,x,x,u,u,u,-37%
Cc1nc2cc3ccccc3cc2n1C,48*,19*,-84%,u,-3%,u
O=C(c1ccc(CSc2nc3ccncc3[nH]2)cc1)N1CCN(c2cccc(Cl)c2)CC1,12,-4,u,-90*,u,7.9µM*
CCC(=O)Nc1nc(C)c(-c2csc(Nc3cccc(O)c3)n2)s1,50*,36*,-19%,83,x,7.1µM*
N#Cc1c(NC(=S)NC(=O)c2ccccc2)sc2c1CCC2,37,32*,-80%,47,30%,-1%
CCCCN(C(=O)CC1CCCC1)c1c(N)n(CCCC)c(=O)[nH]c1=O,x,x,-5%,0,-30%,13%
CC(C)c1ccc(OCC(O)CNC(C)c2ccccc2)cc1 (centres undefined),5,-2,u,-23,4.7µM*,u
c1ccc2cc(-c3csnn3)ccc2c1,108*,32*,90%,-17,35%,-7%
c1ccc(N/N=C(\Cc2ncc[nH]2)c2ccccc2)cc1,29,8,9.3µM*,11,u,-30%
COc1ccccc1NC(=O)C1=C(C)Nc2nc3ccccc3n2C1c1ccccc1Cl (centres undefined),x,x,x,-6,x,x
COCCCNC(=S)N/N=C/c1cccc(OC)c1O,49*,42*,u,-3,0.41µM*,u
CCOC(=O)c1cccc(Nc2nc(-c3cccnc3)nc3ccccc23)c1,-11,-2,8.3µM*,-21,13µM*,u
CCc1nn(C(CC)C(=O)NCCCN2CC(C)CC(C)C2)c(=O)c2cc3oc(C)cc3n12 (centres undefined),10,-3,0.19µM*,-19,u,u
OCCCNc1nc(-c2ccc(Cl)cc2)nnc1-c1ccccc1,22,20*,3.7µM*,30,u,-16%
CCN1/C(=C/C=C/c2oc3ccc4ccccc4c3[n+]2CC)Oc2ccc3ccccc3c21,29,-3,57%,x,u,u
NC(=O)CC(NC(=O)Cc1cccc2ccccc12)c1ccc(NC2CCCCCCC2)c([N+](=O)[O-])c1 (centres undefined),9,-5,2%,-62*,62%,20%
Cc1ccccc1N(CC(=O)NCCc1ccccc1)C(=O)c1ccc(N2CCCC2)nc1,-21,-3,u,13,10µM*,u
Cc1cc(=O)nc2c3ccccc3n(CC(=O)NCCC3=CCCCC3)n12,115,40*,-26%,55,-18%,-26%
CCn1nc2cc(C(=O)NCC34CC5CC(CC(C5)C3)C4)ccc2c1OC,-7,5,23%,166,12µM*,-22%

# Bioassay records (PubChem BioAssay)
